# Experimental data published in PubChem BioAssay (NCATS).
# Non-standard residues stand in square brackets, D forms with d. Residues, ends and D or L forms follow the SMILES beside them. Orn = NCCC[C@H](N)C(=O)O
# Experiment: qHTS profiling of the MIPE4 collection as inhibitors of Plasmodium falciparum (3D7) proliferation (AID 743344);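 note: scaled between DMSO vehicle wells and 0.29 µM artemisinin as full inhibition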
# Settings: P. falciparum 3D7 in erythrocytes, SYBR Green DNA fluorescence, 72 h; at 28.5 µM unless noted
# Outline: (§1)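 Erythrocytes infected with P. falciparum (0.3% parasitemia, 2.5% hematocrit) incubated with compounds 72 h at 37 C, 5% CO2. Lysis with saponin/Triton buffer containing SYBR Green I, overnight at room temperature in the dark; DNA fluorescence (485/535 nm) normalised to 0.29 uM artemisinin and DMSO.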
row,SMILES,"parasite growth, % of DMSO control"
1,CCOC(=O)C1=C(C)NC(C)=C(C(=O)OCC)C1c1ccccc1C=CC(=O)OC(C)(C)C,6.3%
2,C=C1C(=CC=C2CCC[C@@]3(C)[C@@H]2CC[C@H]3[C@H](C)CCCC(C)C)C[C@@H](O)C[C@@H]1O,22.5%
3,CCCC(=O)O[C@]1(C(=O)CCl)[C@H](C)C[C@@H]2[C@H]3CCC4=CC(=O)C=C[C@]4(C)[C@@]3(F)C(=O)C[C@@]21C,7.36%
4,C[C@@H]1CCC2[C@@H](C)[C@@H](O)O[C@@H]3O[C@@]4(C)CC[C@@H]1[C@@]23OO4 (some centres undefined),5.03%
5,CC(C)N=c1cc2n(-c3ccc(Cl)cc3)c3ccccc3nc-2cc1Nc1ccc(Cl)cc1,10.9%
6,C[C@@H]1CCN(C(=O)CC#N)C[C@@H]1N(C)c1ncnc2[nH]ccc12,84%
7,CC(C)C[C@@H]1NC(=O)[C@H](CCCN)NC(=O)[C@H](C(C)C)NC(=O)[C@@H]2CCCN2C(=O)[C@@H](Cc2ccccc2)NC(=O)[C@H](CC(C)C)NC(=O)[C@H](CCCN)NC(=O)[C@H](C(C)C)NC(=O)[C@@H]2CCCN2C(=O)[C@@H](Cc2ccccc2)NC1=O (cyclo(V[Orn]L[dF]PV[Orn]L[dF]P)),6.95%
8,CCN(CC)Cc1cc(Nc2ccnc3cc(Cl)ccc23)ccc1O,4.69% [at 9.64 µM]

# Experiment: qHTS profiling of the MIPE4 collection as inhibitors of Plasmodium falciparum (DD2) proliferation (AID 743345)
# Settings: P. falciparum Dd2 in erythrocytes, SYBR Green DNA, 72 h; at 28.5 µM unless noted
# Outline: as §1
row,SMILES,"parasite growth remaining, % of DMSO control (lower = more inhibition)"
1,CCOC(=O)C1=C(C)NC(C)=C(C(=O)OCC)C1c1ccccc1C=CC(=O)OC(C)(C)C,7.86%
2,C=C1C(=CC=C2CCC[C@@]3(C)[C@@H]2CC[C@H]3[C@H](C)CCCC(C)C)C[C@@H](O)C[C@@H]1O,65.2%
3,CCCC(=O)O[C@]1(C(=O)CCl)[C@H](C)C[C@@H]2[C@H]3CCC4=CC(=O)C=C[C@]4(C)[C@@]3(F)C(=O)C[C@@]21C,7.93%
4,C[C@@H]1CCC2[C@@H](C)[C@@H](O)O[C@@H]3O[C@@]4(C)CC[C@@H]1[C@@]23OO4 (some centres undefined),6.44%
5,CC(C)N=c1cc2n(-c3ccc(Cl)cc3)c3ccccc3nc-2cc1Nc1ccc(Cl)cc1,7.22%
6,C[C@@H]1CCN(C(=O)CC#N)C[C@@H]1N(C)c1ncnc2[nH]ccc12,103%
7,CC(C)C[C@@H]1NC(=O)[C@H](CCCN)NC(=O)[C@H](C(C)C)NC(=O)[C@@H]2CCCN2C(=O)[C@@H](Cc2ccccc2)NC(=O)[C@H](CC(C)C)NC(=O)[C@H](CCCN)NC(=O)[C@H](C(C)C)NC(=O)[C@@H]2CCCN2C(=O)[C@@H](Cc2ccccc2)NC1=O (cyclo(V[Orn]L[dF]PV[Orn]L[dF]P)),5.43%
8,CCN(CC)Cc1cc(Nc2ccnc3cc(Cl)ccc23)ccc1O,9.46% [at 9.64 µM]

# Experiment: qHTS profiling of the MIPE4 collection as inhibitors of Plasmodium falciparum (DD2) proliferation (Rep 2) (AID 743346)
# Settings: P. falciparum Dd2 in erythrocytes, SYBR Green DNA, 72 h; at 28.5 µM unless noted
# Outline: as §1
row,SMILES,"parasite growth, % of control (lower = inhibition)"
1,CCOC(=O)C1=C(C)NC(C)=C(C(=O)OCC)C1c1ccccc1C=CC(=O)OC(C)(C)C,19.9%
2,C=C1C(=CC=C2CCC[C@@]3(C)[C@@H]2CC[C@H]3[C@H](C)CCCC(C)C)C[C@@H](O)C[C@@H]1O,29.8%
3,CCCC(=O)O[C@]1(C(=O)CCl)[C@H](C)C[C@@H]2[C@H]3CCC4=CC(=O)C=C[C@]4(C)[C@@]3(F)C(=O)C[C@@]21C,32.4%
4,C[C@@H]1CCC2[C@@H](C)[C@@H](O)O[C@@H]3O[C@@]4(C)CC[C@@H]1[C@@]23OO4 (some centres undefined),10.6%
5,CC(C)N=c1cc2n(-c3ccc(Cl)cc3)c3ccccc3nc-2cc1Nc1ccc(Cl)cc1,166%
6,C[C@@H]1CCN(C(=O)CC#N)C[C@@H]1N(C)c1ncnc2[nH]ccc12,78.4%
7,CC(C)C[C@@H]1NC(=O)[C@H](CCCN)NC(=O)[C@H](C(C)C)NC(=O)[C@@H]2CCCN2C(=O)[C@@H](Cc2ccccc2)NC(=O)[C@H](CC(C)C)NC(=O)[C@H](CCCN)NC(=O)[C@H](C(C)C)NC(=O)[C@@H]2CCCN2C(=O)[C@@H](Cc2ccccc2)NC1=O (cyclo(V[Orn]L[dF]PV[Orn]L[dF]P)),6.21%
8,CCN(CC)Cc1cc(Nc2ccnc3cc(Cl)ccc23)ccc1O,11.1% [at 9.64 µM]
